This note sets out measurements from PubChem BioAssay (NCI).

Several values for one entry are separate records, joined by “and”; a condition that tells them apart may be missing. Identical values can stand only once. Compounds without any hit were thinned out: in the full panel of roughly 83,000, 20% have a hit.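 Cell lines were cultured in 96-well plates, exposed to a single compound concentration, and assessed for percent growth 48 hours later.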 Activity calls are given as the source filed them. How the source made its calls: active means growth percent below 10; inactive means the rest.

Among the test systems are NCI-H23 lung; NCI-H226 lung; HOP-62 NSCLC; NCI-H460 lung; HOP-92 NSCLC; NCI-H522 lung; A549/ATCC NSCLC; 786-0 renal; COLO 205 colon; NCI-H322M lung.
Common to all, as to experiment: NCI-60 one-dose screen, 48 h (100 = growth as untreated, 0 = no growth, -100 = all killed)
Common to all, as to conditions: 10 µM unless noted

On to `Cc1ccc(-c2nc(SCC(=O)c3ccc(C#N)cc3)[nH]c(=O)c2C#N)cc1`, for which the growth in the assay with NCI-H23 lung was 105% (inactive); in the assay on NCI-H226 lung, 110% (inactive); in the assay with HOP-62 NSCLC, 103% (inactive); in the assay on NCI-H460 lung, 115% (inactive); with HOP-92 NSCLC, 108% (inactive); in the assay with NCI-H522 lung, 82.1% (inactive). Further, the results for the growth in the assay with A549/ATCC NSCLC, with 786-0 renal and with COLO 205 colon were 98.4% (inactive), 96.1% (inactive) and 88.9% (inactive), respectively.

Regarding `O=C1/C(=C/c2ccccc2)CN(C(=O)C(Cl)Cl)C/C1=C\c1ccccc1`, the growth is -56.5% (active) with NCI-H23 lung; 95.6% (inactive) in the assay with NCI-H226 lung; 75.2% (inactive) in the assay with HOP-62 NSCLC; -29.7% (active) with NCI-H460 lung; 41.8% (inactive) in the assay with HOP-92 NSCLC; -0.507% (active) in the assay on NCI-H522 lung. Besides, the growth in the assay on A549/ATCC NSCLC is 20.8% (inactive); in the assay on 786-0 renal it was -15.8% (active); in the assay with COLO 205 colon, -1.12% (active).

For `C/C=C(/C)C(=O)O[C@@H]1CC(C)(C)CC2C34OC(=O)[C@@]21CC[C@@]3(C)[C@]1(C)CCC2C(C)(C)C(=O)CC[C@]2(C)C1C[C@@H]4Cl` (stereo partly specified), the growth with NCI-H23 lung was 95.4% (inactive); with NCI-H226 lung, 86.7% (inactive); with HOP-62 NSCLC, 94.5% (inactive); in the assay with NCI-H460 lung, 97.7% (inactive); in the assay on HOP-92 NSCLC, 74.7% (inactive); with NCI-H522 lung, 93% (inactive). Also, the growth in the assay on 786-0 renal was 90.4% (inactive); in the assay with COLO 205 colon it was 98.8% (inactive).

Consider `COc1ccc(C/C(C)=C(\c2ccc(O)cc2)c2ccc(OCCCN(C)C)cc2)cc1`, for which the growth is 91.8% (inactive) with NCI-H23 lung; 94.2% (inactive) in the assay with NCI-H226 lung; 111% (inactive) in the assay on HOP-62 NSCLC; 93.7% (inactive) in the assay with NCI-H460 lung; 68.7% (inactive) in the assay with HOP-92 NSCLC; 91.5% (inactive) with NCI-H522 lung. Also, the growth is 90.6% (inactive) in the assay with A549/ATCC NSCLC, 101% (inactive) with 786-0 renal and 97% (inactive) with COLO 205 colon.

As to `N#CC1C(=O)c2ccccc2C1c1ccccc1` (stereo unspecified), the growth was 97.4% (inactive) and 102% (inactive) with NCI-H23 lung; 105% (inactive) and 96.7% (inactive) in the assay on NCI-H322M lung; 98.8% (inactive) and 107% (inactive) in the assay on HOP-62 NSCLC; 114% (inactive) and 105% (inactive) in the assay on NCI-H460 lung; 75.2% (inactive) and 84.7% (inactive) with HOP-92 NSCLC; 96.4% (inactive) and 99% (inactive) in the assay on NCI-H522 lung. The growth was 102% (inactive) in the assay with A549/ATCC NSCLC; 93.1% (inactive) and 89.8% (inactive) in the assay on 786-0 renal; 115% (inactive) in the assay on COLO 205 colon.

Turning to `O=Nc1ccc(NO)c2ccccc12`, the growth with NCI-H23 lung is 90.6% (inactive) and 68.3% (inactive); in the assay with NCI-H322M lung it was 97.8% (inactive) and 96.2% (inactive); in the assay with HOP-62 NSCLC, 103% (inactive) and 90.5% (inactive); with NCI-H460 lung, 94.6% (inactive) and 105% (inactive); in the assay on HOP-92 NSCLC, 95.1% (inactive) and 92.9% (inactive); with NCI-H522 lung, 93.3% (inactive) and 69.5% (inactive). In addition, the growth in the assay on A549/ATCC NSCLC is 106% (inactive) and 27.5% (inactive); in the assay on 786-0 renal, 104% (inactive) and 96.9% (inactive); in the assay with COLO 205 colon, 101% (inactive) and 85.1% (inactive).

For the molecule `CC(=NCc1ccccc1)c1ccc(O)cc1O`, the growth with NCI-H23 lung was 97.5% (inactive); in the assay on NCI-H226 lung, 101% (inactive); with HOP-62 NSCLC it was 101% (inactive); with NCI-H460 lung it was 107% (inactive); with HOP-92 NSCLC it was 76.2% (inactive); with NCI-H522 lung it was 111% (inactive). Also, the growth was 100% (inactive) with A549/ATCC NSCLC, 105% (inactive) in the assay with 786-0 renal and 105% (inactive) with COLO 205 colon.

As for `O=C(NCc1ccc(Cn2c(=O)sn(-c3ccc(Cl)cc3)c2=O)cc1)OCc1ccc2c(Cl)cc(Cl)c(O)c2n1`, the growth with NCI-H23 lung was 44.1% (inactive); with NCI-H226 lung, 56.9% (inactive); in the assay on HOP-62 NSCLC, 38.3% (inactive); with NCI-H460 lung it was 21.7% (inactive); in the assay on HOP-92 NSCLC, 64.7% (inactive); with NCI-H522 lung, 68.8% (inactive). The growth in the assay with A549/ATCC NSCLC was 30.5% (inactive); in the assay on 786-0 renal, 55.8% (inactive); with COLO 205 colon, 109% (inactive).

Consider `COc1cc(/C=C2\CCC/C(=C\c3cc(CN4CCCC4)c(O)c(OC)c3)C2=O)cc(CN2CCCC2)c1O`, for which the growth in the assay on NCI-H23 lung is 38.4% (inactive); in the assay on NCI-H226 lung, 75.1% (inactive); in the assay on HOP-62 NSCLC it was 102% (inactive); in the assay with NCI-H460 lung it was 6.28% (active); in the assay with HOP-92 NSCLC, 10.5% (inactive); in the assay with NCI-H522 lung, 46.1% (inactive). Further, the growth was -4.39% (active) with 786-0 renal and -45.7% (active) with COLO 205 colon.

`CCOc1ccc(N2C(N)=NC(N)=NC2(C)C)cc1`: the growth in the assay with NCI-H23 lung is 47.6% (inactive) and 83.8% (inactive); in the assay on NCI-H322M lung, 45.2% (inactive) and 99.4% (inactive); with HOP-62 NSCLC, 26.6% (inactive) and 84.5% (inactive); in the assay on NCI-H460 lung, 13.7% (inactive) and 104% (inactive); in the assay on HOP-92 NSCLC, 10.3% (inactive) and 72.5% (inactive); in the assay on NCI-H522 lung, -7.67% (active) and 90.1% (inactive). Besides, the growth was 19.5% (inactive) and 44.8% (inactive) with A549/ATCC NSCLC; 56.5% (inactive) and 84.2% (inactive) in the assay on 786-0 renal; -32.6% (active) and 83% (inactive) in the assay with COLO 205 colon.

For the molecule `Cc1ccc(Nc2nc(-c3cc(O)c(C)c(C)c3O)cs2)cc1`, the growth with NCI-H23 lung was 90.4% (inactive); in the assay with NCI-H226 lung, 90.2% (inactive); in the assay with HOP-62 NSCLC, 99.9% (inactive); in the assay on NCI-H460 lung it was 104% (inactive); with HOP-92 NSCLC it was 98.2% (inactive); in the assay on NCI-H522 lung, 65.8% (inactive). The growth was 88.1% (inactive) in the assay on A549/ATCC NSCLC, 118% (inactive) in the assay on 786-0 renal and 116% (inactive) in the assay with COLO 205 colon.

In the case of `O=C1c2cc3c(cc2-c2c1c1ccc(Cl)cc1c(=O)n2CCCn1ccnc1)OCO3`, the growth in the assay with NCI-H23 lung is -38.2% (active); in the assay on NCI-H226 lung, 1.03% (active); in the assay on HOP-62 NSCLC, 5.44% (active); with NCI-H460 lung, 2.4% (active); in the assay with HOP-92 NSCLC it was -2.88% (active); in the assay on NCI-H522 lung, -26.1% (active). Besides, the growth with A549/ATCC NSCLC was 19.6% (inactive); in the assay on 786-0 renal, -40.9% (active); in the assay on COLO 205 colon it was 14.5% (inactive).
